This excerpt belongs to a sample that is enriched for hits.
FBPA Giardia inh = qHTS Assay for Inhibitors of Fructose-1,6-bisphosphate Aldolase from Giardia Lamblia | A8B2U2 | purified Giardia FBPA | hit rate 0.71% among 290,000 | Potency, µM (series often up to 59.6 µM), inactives show at the highest dose activity, negative = inhibition, usual class: inhibitors; also: potency is read from the fitted curve at half-maximal effect; % is scaled to controls: 0 for no effect and ±100 for the full control effect; nearly all actives have a fitted effect of over 55% in size
Target sequence (A8B2U2 whole entry, looked up): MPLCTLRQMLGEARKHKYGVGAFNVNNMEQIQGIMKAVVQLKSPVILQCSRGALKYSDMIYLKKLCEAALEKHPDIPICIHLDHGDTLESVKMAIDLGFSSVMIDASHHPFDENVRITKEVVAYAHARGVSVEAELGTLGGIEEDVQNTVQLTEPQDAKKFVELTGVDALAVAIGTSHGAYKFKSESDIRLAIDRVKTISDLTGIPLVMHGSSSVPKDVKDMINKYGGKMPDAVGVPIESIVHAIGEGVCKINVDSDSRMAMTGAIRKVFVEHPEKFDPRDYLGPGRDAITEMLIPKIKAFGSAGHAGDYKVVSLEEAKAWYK
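40 nM FBPA preincubated 10 min at RT with compound (up to 57.5 uM final), then substrate plus GAPDH/TPI/NAD/arsenate coupling and diaphorase/resazurin added. Fluorescence read after 20 min at RT, 525/598 nm.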
Tb PYK inh = qHTS of Trypanosoma Brucei Inhibitors; pyruvate kinase (Trypanosoma brucei), Q57TT1; TbPYK enzyme, Kinase-Glo Plus ATP luminescence, 45 min; Potency, µM (doses to about 76.8 µM), for the others: at the top dose activity, negative = inhibition, most hits filed as inhibitors; hit rate 0.12% among 410,000; AID 624173, 2012; also: potency is read from the fitted curve at half-maximal effect; % is scaled to controls: 0 for no effect and ±100 for the full control effect; nearly all actives have a fitted effect of over 50% in size
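Assay buffer: 50 mM TEA pH 7.2, 100 mM KCl, 10 mM MgCl2, 0.05% BSA, 0.01% Tween-20. Pyruvate kinase from T. brucei plus substrate met compound, then ADP (130 uM final). Luminescence was read post 45 min RT.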
RE007 growth inh = qHTS Assay for Inhibitors of the HIV-1 protein Vpr. S. pombe RE007 Vpr strain, BacTiter-Glo ATP luminescence, 24 h. Potency, µM (series often up to 92.2 µM), for inactives: at the highest dose activity change, negative = less growth, hits mostly inhibitors. AID 651644, 2012. hit rate 0.21% among 360,000; active = well fitted falling curve with a large enough effect; inconclusive = small, poorly fitted or top-dose-only effect; inactive = no such curve, though single readings can be large or run the other way; also: potency is read from the fitted curve at half-maximal effect; % is scaled to controls: 0 for no effect and ±100 for the full control effect; nearly all actives have a fitted effect of over 50% in size
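Fission yeast RE007 carrying one integrated HIV-1 vpr copy, seeded at OD 0.01 in PMG+AL medium with 23 nL pinned compound. Grown 24 h at 30 degrees; viability read by BacTiter-Glo luminescence after 5 min.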
Cycloheximide cs = Cycloheximide Counterscreen for Small Molecule Inhibitors of Shiga Toxin | cell reporter, cycloheximide protein synthesis inhibition counterscreen | hit rate 12% among 300,000 | AID 2314, 2010 | max response, %; in the data active = max response mostly above about 13%, no sharp cut-off; inactive = mostly below about 14%; also: read at 38.3 µM for the half of the compounds with a filed dose; 0% is about no effect
Shiga toxin inh = A qHTS for Small Molecule Inhibitors of Shiga Toxin | Vero cells, Shiga toxin protein synthesis inhibition reporter | inhibition, % at 38.7 µM | hit rate 9.2% among 290,000; in the data active = inhibition mostly above about 28%, no sharp cut-off; inactive = mostly below about 43%; also: 0% is about no effect
LmPK inh = qHTS Assay for Inhibitors of Leishmania Mexicana Pyruvate Kinase (LmPK); purified LmPK, Kinase-Glo ATP luminescence, 1 h; Potency, µM (doses to about 57.5 µM), for inactives: at the highest dose activity change, negative = inhibition, hits mostly inhibitors; hit rate 0.37% among 290,000; AID 1721, 2009; also: potency is read from the fitted curve at half-maximal effect; % is scaled to controls: 0 for no effect and ±100 for the full control effect
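In 50 mM imidazole pH 7.2 with 7 mM MgCl2, LmPK (0.1 nM) turned over PEP (0.5 mM) and ADP (0.1 mM) for 1 h at room temperature. Luciferase read-out of ATP.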
Numbers without * were called inactive; ? = inconclusive; · = no result given; + = active, no number; [ ] = dose if it differs, or a comment. Unless noted, calls follow the shape of the dose curve; as a rule, active = well fitted curve in the direction sought with a large enough effect; inconclusive = small, poorly fitted or top-dose-only effect, or another doubt; inactive = no such curve, though single readings can be large; an effect the other way counts as inactive or inconclusive.

SMILES	FBPA Giardia inh	Tb PYK inh	RE007 growth inh	Cycloheximide cs	Shiga toxin inh	LmPK inh
COc1cc(/C=N/OCC(=O)Nc2ccc(OC(F)F)cc2)ccc1OCc1ccccc1	-4%	-9%	21%	45*	22	-1%
CCOC(=O)C1(CC2CC2)CCN(Cc2ccc(C(=O)OC)cc2)CC1	-5%	1%	-13%	-1	-9	-7%
Cc1cc(/C=C2\C(=O)NC(=S)N(C)C2=O)c(C)n1C1CCCCC1	-10%	-17%	-2%	13*	21	5%
O=C(O)c1cccc(NN=C2c3ccccc3-c3ccccc32)c1	25%	0%	?	42*	84*	4%
CCOc1ccc(/C=N/NC(=O)c2[nH]ncc2Br)c(O)c1	12%	?	?	35*	49*	7.9µM*
Cc1ccc(/C(N)=N/OC(=O)COc2ccccc2Cl)cc1	-2%	5%	3%	39*	97	2%
N#Cc1cccc(-c2nc(NCCN3CCOCC3)c3ccccc3n2)c1	0%	·	·	·	·	·
Cc1cc(C(=O)OCC(=O)NCc2cccs2)ccc1[N+](=O)[O-]	·	-5%	-1%	·	·	·
COc1cccc(-c2nc(NCc3cccnc3)c3ccccc3n2)c1	7%	·	·	·	·	·
COc1cccc(C(=O)/C=C/Nc2ccc(S(=O)(=O)Nc3onc(C)c3C)cc2)c1	22%	-5%	-5%	44*	63*	-3%
CC1=CN2C(=N)/C(=C/c3cn(CCCOc4ccccc4C)c4ccccc34)C(=O)N=C2S1	7%	-7%	7%	67*	24*	2%
COc1ccc(C(=O)Nc2ccnn2C2CCN(Cc3cn(C)nc3C)CC2)cc1	·	-12%	2%	-4	13	2%
CN(CCC1CCCCO1)C(=O)c1cc(COc2ccc(F)cc2F)on1 (configuration not stated)	5%	1%	-10%	21*	44	7%
CCOc1ccc(N(CC(=O)NCc2ccccc2C)S(C)(=O)=O)cc1	15%	-3%	1%	42*	68*	2%
COc1ccc(NC(=O)CC2CC3CCC2C3)cn1 (configuration not stated)	2%	5%	15%	20*	60	-2%
CCOc1ccc(Br)cc1C1C(C(=O)Nc2ccccc2OC)=C(C)Nc2nnnn21 (configuration not stated)	·	0%	·	·	·	·
O=C(NC1CCCCCC1)c1cccc(N2CCCC2=O)c1	0%	-18%	-2%	46*	33*	-15%
Nc1nnc(SCc2coc(-c3ccc(Cl)cc3)n2)s1	-5%	1%	20%	39*	64*	0%
Cc1ccc(CCNC(=O)c2c[nH]c3ccc(S(=O)(=O)Nc4cccc(C(F)(F)F)c4)cc3c2=O)cc1	·	2%[15.4 µM]	·	·	·	·
CCCc1nn2c(=O)cc(COC(=O)c3ccccc3NC(=O)c3ccc(OCC)cc3)nc2s1	·	0%	·	·	·	·
O=C1CCSC2(C(=O)N(Cc3ccc(F)cc3)c3ccccc32)N1c1cccc(F)c1 (configuration not stated)	·	-1%[15.4 µM]	·	·	·	·
O=C(Nc1n[nH]c(=S)s1)c1ccc2ccccc2c1	·	?	16%	34*	69*	-1%
COc1ccc(-c2coc3cc(O)ccc3c2=O)cc1	12%	9%	-6%[18.4 µM]	·	·	·
CCOc1ccc(CCNC(=O)CS(=O)(=O)Cc2nc(-c3cccc(Cl)c3)oc2C)cc1	·	2%	·	·	·	·
Cc1ccc(N2CC(NC(=O)/C=C\c3ccc4c(c3)OCO4)CC2=O)cc1C (configuration not stated)	·	-3%	·	·	·	·
SMILES	FBPA Giardia inh	Tb PYK inh	RE007 growth inh	Cycloheximide cs	Shiga toxin inh	LmPK inh
Cc1ccc(CC(=S)N2CCOCC2)cc1	-10%	-17%	-6%	1	-8	0%
COc1ccccc1C(=O)Nc1ccc(N2CCCCC2)cc1	-6%	-19%	-15%	45*	65*	?
Cc1cc(NC(=O)CSc2nnc(-c3ccc(O)cc3)o2)no1	-11%	4%	3%	+	52*	-3%
CCOc1cc(/C=N/Nc2ncnc(Cl)c2N)ccc1O	?	-16%	·	35*	57*	-12%
Cc1noc(C)c1C(=O)Nc1sc(C)c(-c2ccccc2)c1C#N	-22%	1%	-7%	6	13	5%
CCC1CN(C(=O)N2CCC(C(=O)N(C)Cc3ccccc3)CC2)c2ccccc2O1 (configuration not stated)	·	-2%	·	·	·	·
O=C1C2C3C=CC(C4CC34)C2C(=O)N1/N=C/c1ccc(-c2ccc(F)cc2[N+](=O)[O-])o1 (configuration not stated)	-25%	-3%	1%	31*	14	6%
CCCCCCCCCCCC(=O)OCC(O)C1OCC(O)C1O (configuration not stated)	·	2%	·	·	·	·
Cc1ccc2nc(-c3ccc(SCC(=O)Nc4nnc(C)s4)nc3)[nH]c2c1	0%	-2%	-17%	69*	51*	-6%
CCN(CC)CCN(C(=O)c1ccc(C(=O)OC)cc1)c1nc2ccc(Cl)cc2s1	·	0%	·	·	·	·
Cc1cc(=O)oc2cc(O)c(O)cc12	-11%	·	·	·	·	·
O=C(NC(=S)NCC1CCCO1)c1ccc(Br)o1 (configuration not stated)	-4%	-8%	-20%	30*	67	0%
CC1CCc2c(sc3nnn(CCCCOc4ccc(Cl)cc4)c(=O)c23)C1 (configuration not stated)	·	-12%	·	·	·	·
Cc1ccc(-c2csc(N/N=C/c3ccco3)n2)c(C)c1	-4%	-10%	-21%	46*	62*	-1%
COc1ccc(Cn2ccc3nc(C)c(C(=O)NCc4ccc(SC)cc4)cc3c2=O)cc1	·	0%	·	·	·	·
N#C/C(C(=O)NCc1ccco1)=C1/SC(Cc2ccc(Cl)cc2)C(=O)N1c1ccccc1 (configuration not stated)	-22%	-7%	-2%	18*	-26	0%
COc1ccc(-c2ccc(C)cc2)cc1C1C2C=CCC(C)C2C(=O)N1Cc1ccccc1 (configuration not stated)	5%	·	·	-5	-3	·
O=C(NCCn1cccn1)c1ccc(OC2CCN(CCc3ccccc3)CC2)cc1	1%	7%	-3%	14*	29*	10%
Cc1ccc(C(=O)/C=C/c2cn(CC(O)CN3CCOCC3)c3ccccc23)cc1 (configuration not stated)	-4%	0%	-1%	30*	29	1%
CC(=O)n1nc(-c2ccccc2)nc1NCc1ccc(F)cc1	2%	0%	0%	20*	46	-10%
COc1ccc(-c2cc(C(=O)Nc3cccc(Cl)c3)no2)cc1	-2%	0%	-8%	42*	85*	-5%
O=C(O)c1ccccc1Oc1ccc(Oc2ccccc2)cc1	7%	-1%	27%	7.5*	25	-5%
CC12C=C(/C=C/c3ccc(C(F)(F)F)cc3)C(C)(C1)C(c1ccc(C(F)(F)F)cc1)CC2=O (configuration not stated)	-1%[12.9 µM]	·	·	·	·	·
COc1ccc(C2=NN(C(=O)c3cccc([N+](=O)[O-])c3)C(c3cccc([N+](=O)[O-])c3)C2)cc1 (configuration not stated)	-6%	0%	-7%	-1	-4	1%
Cc1onc(-c2ccccc2Cl)c1C(=O)Nc1nnc(-c2ccc(Br)cc2)s1	6%	3%	6%	22*	14	-1%
O=C1NC(=O)/C(=C/c2ccco2)N1	·	-4%	·	·	·	·
COCCCNC(=O)c1ccc(Cn2c(=O)c3ccccc3n(Cc3c(C)cc(C)cc3C)c2=O)cc1	·	1%	·	·	·	·
